# Laboratory results reported in PubChem BioAssay (NCATS).
# A number with no mark means an inactive call. The rule behind the calls is not given here.
# Tested on: HIV-1 nucleocapsid protein NCp7 (binding to TG oligonucleotide)
# Test: HIV Nucleocapsid (AID 346);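 note: potency is for inhibitors that block NC binding and lower polarization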
# Details: HIV-1 NC / fluorescein-TGTGTGTG probe, fluorescence polarization
# Method in brief: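 10 nM TG4xF probe with 100 nM nucleocapsid protein in high-salt Hepes pH 7.5 (250mM NaCl) containing 1uM ZnCl2 and reducing agents. Compound inhibition of binding was read as fluorescein polarization after 1 hr at room temperature.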
# Potency is the fitted concentration of half-maximal effect.
row,Compound,Potency
1,COc1ccccc1-c1ccc2ncnc(NC3CC3)c2c1,> 20 µM
2,Cc1cnc(CNc2ncnc3ccc(-c4ccccc4C#N)cc23)cn1,> 20 µM
3,FC(F)(F)c1ccccc1-c1nc(N2CCNCC2)c2ccccc2n1,> 20 µM
4,O=C(Nc1cccc(F)c1)N1CCC2(CC1)CCN(C(=O)c1cc(C(F)(F)F)cc(C(F)(F)F)c1)CC2,> 20 µM
5,Cc1noc(C)c1C(=O)N1CCC2(CCCN(c3ncccn3)C2)CC1,> 20 µM
6,COc1ccccc1CNc1ccnc(-c2cccnc2)n1,> 20 µM
7,Cc1cnc(CNc2ncncc2-c2cccc(NS(C)(=O)=O)c2)cn1,> 20 µM
8,Cn1cccc1C(=O)N1CCC2(CC1)CN(c1ccccn1)C2,> 20 µM
9,CC(=O)N1CCC2(CCCN(c3ncccn3)C2)CC1,> 20 µM
10,Cn1cc(-c2nc3cnc(OCc4ccccc4)nc3n(CCC#N)c2=O)c2ccccc21,> 20 µM
11,O=C(c1ccco1)N1CCC2(CCN(Cc3ccncc3)CC2)CC1,> 20 µM
12,c1csc(CNc2ncncc2-c2ccoc2)c1,> 20 µM
13,Cc1ccccc1-c1cc(-n2ccnc2)ncn1,> 20 µM
14,CC(C)NC(=O)N1CC2(CCN(C(=O)c3cc(C(F)(F)F)cc(C(F)(F)F)c3)CC2)C1,> 20 µM
15,COc1cccc(Cn2c(=O)c(C)nc3cnc(Oc4ccccc4)nc32)c1,> 20 µM
16,Clc1ccccc1-c1nc(NCc2cccnc2)c2ccccc2n1,> 20 µM
17,COc1cccc(Cn2c(=O)cnc3cnc(OCc4ccccc4)nc32)c1,> 20 µM
18,COC(=O)N1CCC2(CCCN(C(=O)Nc3ccc(OC)cc3)C2)CC1,> 20 µM
19,O=c1c(-c2cc(F)cc(F)c2)nc2cncnc2n1Cc1ccccc1,> 20 µM
20,O=c1c(-c2cc(F)cc(F)c2)nc2cncnc2n1Cc1ccccc1Cl,> 20 µM

row,Compound,Potency
1,Cc1nc2cnc(N3CCNCC3)nc2n(Cc2cccs2)c1=O,> 4 µM
2,CN(C)c1ncc2nc(-c3ccc(F)cc3)c(=O)n(C[C@H]3CCCO3)c2n1,> 20 µM
3,COCC(=O)N1CCC2(CC1)CN(c1ccncc1)C2,> 20 µM
4,CS(=O)(=O)Nc1cccc(-c2ccc3ncnc(N4CCOCC4)c3c2)c1,> 20 µM
5,Cn1cccc1C(=O)N1CCC[C@@]2(CCN(Cc3ccccc3)C2)C1,> 20 µM
6,COc1ccc(CNc2nc(-c3ccc4c(c3)OCO4)nc3ccccc23)c(OC)c1,> 20 µM
7,COc1ccccc1-c1cncnc1NCc1cnc(C)cn1,> 20 µM
8,COC(=O)N1CCC[C@@]2(CCN(C(=O)Nc3cccc(C#N)c3)C2)C1,> 4 µM
9,COc1ccc(-n2c(=O)c(-c3cccs3)nc3cnc(N4CCOCC4)nc32)cc1,> 4 µM
10,CS(=O)(=O)Nc1cccc(-c2nc(Nc3ccncc3)c3ccccc3n2)c1,> 20 µM
11,Cc1cccc(CNc2cc(-c3cccc(NS(C)(=O)=O)c3)ncn2)c1,> 20 µM
12,COCCn1c(=O)c(-c2ccc(F)cc2)nc2cnc(Nc3cccc(OC)c3)nc21,> 20 µM
13,COc1ccccc1CNc1cc(-c2cccc(NS(C)(=O)=O)c2)ncn1,> 20 µM
14,COc1ccc(C(=O)N2CCC3(CCN(CC(C)C)CC3)CC2)cc1,> 20 µM
15,CN(C)c1ncc2nc(-c3ccc(F)cc3)c(=O)n(C3CC3)c2n1,> 4 µM
16,CC(C)NC(=O)N1CCC2(CC1)CCN(C(=O)c1csnn1)CC2,> 20 µM
17,Cc1ccccc1-c1cncnc1Nc1ccc(F)cc1,> 20 µM
18,CCNc1ncc2nc(CCc3ccccc3)c(=O)n(-c3ccc(OC)cc3)c2n1,> 20 µM
19,COc1cccc(-c2ccc3ncnc(NCc4cnc(C)cn4)c3c2)c1,> 20 µM
20,CN(Cc1ccco1)c1ncnc2ccc(-c3cccc(C#N)c3)cc12,> 20 µM
